In the library only some 4% were active in any assay of this set; here they are far more common.
Shn3 3UTR inh – reduction of Shn3 3'UTR firefly luciferase signal, primary screen, Schnurri-3 inhibitor project, cell-based, Clone20 osteoblasts, set 2. inhibition, % at 12.5 µM. 0.52% of 360,000 active. Clone20 osteoblast Shn3 3'UTR firefly luciferase, 24 h;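 active means mean inhibition of at least 75% with every replicate also reaching 75%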;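 further: 0% = median of neutral control wells and 100% = pilot-screen positive control compound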
Gli-Sufu antag – Gli-Sufu pathway antagonists, primary screen, luciferase luminescence, Sufu-KO-LIGHT cells, uHTS | Sufu-KO-LIGHT fibroblasts, Gli luciferase reporter luminescence | inhibition, % at 5 µM | 0.74% of 340,000 active | AID 588413, 2011;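 active means inhibition above about 55%, limit read from the data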;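 further: 0% = DMSO-treated cells and 100% = wells with medium but no cells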
Beta cell apopt – inhibitors of cytokine-induced beta cell apoptosis, primary screen, luminescence. INS-1E cytokine-induced death, ATP luminescence, 48 h; percent of positive-control rescue, neutral wells zero. protection from apoptosis, % (test concentration not listed). 0.8% of 300,000 active;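 active means Every replicate reaches about 75%, or at least half do and their mean reaches it too, limit read from the data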;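 further: 0% = cytokine-treated negative control wells and 100% = positive control rescue; higher means more ATP so stronger rescue from cytokine killing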
Mdm2 MdmX PPI – inhibitors of human Mdm2-MdmX association, primary screen, cell-based, luminescence, split luciferase, SaOS-2, uHTS. Protein Mdm4 (Homo sapiens) + E3 ubiquitin-protein ligase Mdm2 (Homo sapiens), …. SaOS-2 split-luciferase Mdm2/MdmX complementation. inhibition, % at 8 µM. 3% of 330,000 active;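 active means inhibition of at least 50% at 8 µM in the primary screen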
PAX8 reporter – inhibitors of PAX8-driven TPO luciferase reporter, primary screen, RMG-I cells, single concentration. 1.2% of 360,000 active. SteadyGlo, 24 h. inhibition, % at 12.6 µM. AID 652154, 2013;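 active means mean replicate inhibition at least 60% with every replicate also reaching 60%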;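 further: luciferase light reporting Pax8 driven TPO promoter activity; plate controls were median of neutral control wells for no effect and mitoxantrone controls for full effect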
CSC inhib – cancer stem cell viability inhibitors, primary screen, luminescence; cancer stem cell-like cells viability; inhibition, % at 7.5 µM; 1.1% of 300,000 active; AID 2717, 2010; in the data active means inhibition above about 75%; tested in HMLE shEcad cells
Numbers without * were called inactive.

Screening C[C@H](CO)N1C[C@H](C)[C@@H](CN(C)Cc2ccncc2)Oc2ccc(NC(=O)Nc3cccc4ccccc34)cc2CC1=O returned PAX8 reporter 67*.
O=C(c1ccccc1)N1[C@H](CO)[C@H](c2ccccc2)C12CN(CCC(F)(F)F)C2 was read as PAX8 reporter 10.
Screening Cc1cc(Br)c2c(c1)/C(=C/C(=O)c1cccs1)C(=O)N2 returned Shn3 3UTR inh 97*, Gli-Sufu antag -1, Beta cell apopt 8, Mdm2 MdmX PPI 21, PAX8 reporter 1 and CSC inhib 9.
`CCCCCCCCOC(=O)c1cc([N+](=O)[O-])c(Sc2ncnc3nc[nH]c23)c([N+](=O)[O-])c1` gave Shn3 3UTR inh 99*, Gli-Sufu antag -22 and PAX8 reporter 25.
CCc1ccc(NC(=O)C2CCN(S(=O)(=O)c3ccc4c(c3)NC(=O)C(C)S4)CC2)cc1 (stereo not drawn) was read as Shn3 3UTR inh 90*, Gli-Sufu antag 26, Beta cell apopt 35, Mdm2 MdmX PPI 43, PAX8 reporter 38 and CSC inhib 13.
Cc1ccc(NC2=CC(=O)C(=O)c3ccccc32)cc1 was read as Shn3 3UTR inh 5, Gli-Sufu antag 12, Beta cell apopt 100*, Mdm2 MdmX PPI -7, PAX8 reporter 9 and CSC inhib -8.
`Cc1nn(CC(=O)NCc2ccccc2)c(=O)c2ccccc12` gave Shn3 3UTR inh -3, Gli-Sufu antag 2, Beta cell apopt 0 and Mdm2 MdmX PPI -16.
For Cc1ccc(S(=O)(=O)Nc2ccc3c(c2)C(=O)N([C@@H](C)CO)C[C@@H](C)[C@@H](CN(C)C(=O)NC(C)C)OCCCC[C@@H](C)O3)cc1 the results were PAX8 reporter -17.
Cc1cc(NC(=O)c2ccc([N+](=O)[O-])o2)ccc1NC(=O)c1ccco1 was read as Shn3 3UTR inh -6, Gli-Sufu antag 28 and PAX8 reporter 99*.
For CCc1cnc(N2[C@@H](C#N)[C@@H](c3ccc(-c4cccc(F)c4)cc3)[C@@H]2CO)s1 the results were PAX8 reporter 1.
Screening C[C@@H]1CCCCO[C@@H](CN(C)S(=O)(=O)c2cccs2)[C@H](C)CN([C@@H](C)CO)C(=O)c2cc(NC(=O)NC3CCCCC3)ccc2O1 returned PAX8 reporter -5.
For CCc1ccc(/C=C2/SC(=S)N(CCC(=O)NCCCN3CCOCC3)C2=O)cc1 the results were Shn3 3UTR inh -21, Gli-Sufu antag 8, Beta cell apopt -4, Mdm2 MdmX PPI 12, PAX8 reporter -8 and CSC inhib 8.
`CC1(C)c2ssc(=S)c2-c2ccccc2N1C(=O)c1ccco1` gave Shn3 3UTR inh 8, Gli-Sufu antag 13, Beta cell apopt -3, Mdm2 MdmX PPI 25 and CSC inhib 2.
`O=C(NCC[C@@H]1CC[C@H](NS(=O)(=O)Cc2ccccc2)[C@H](CO)O1)C1CC1` gave PAX8 reporter -3.
Screening Cc1noc(C)c1S(=O)(=O)Nc1ccc2c(c1)C(=O)N([C@H](C)CO)C[C@@H](C)[C@H](CN(C)Cc1ccc(Cl)c(Cl)c1)OCCCC[C@@H](C)O2 returned PAX8 reporter 75*.
Screening COc1ccc2c3c([nH]c2c1)[C@@H](CO)N(C(=O)C1CC1)CC31CN(Cc2nccs2)C1 returned PAX8 reporter 86*.
Cc1nc(N2CCCCC2)c2c(C)c(C(=O)Nc3ccccc3C(F)(F)F)sc2n1 was read as Shn3 3UTR inh 15, Gli-Sufu antag 16, Beta cell apopt -2, Mdm2 MdmX PPI 12, PAX8 reporter 12 and CSC inhib 77*.
`C[C@@H]1CCCCO[C@H](CN(C)Cc2ccncc2)[C@H](C)CN([C@@H](C)CO)C(=O)c2cc(NC(=O)c3ccncc3)ccc2O1` gave PAX8 reporter -7.
`O=C(NCCc1ccccc1)c1cc(-c2ccccc2)c(N2CCOCC2)s1` gave Shn3 3UTR inh 13, Gli-Sufu antag -12, Beta cell apopt 5, Mdm2 MdmX PPI 0, PAX8 reporter 16 and CSC inhib 81*.
For COc1cc(/C=N/NC(=S)Nc2cccc(C(=O)O)c2)ccc1O the results were Shn3 3UTR inh 17, Gli-Sufu antag -9, Beta cell apopt -12, Mdm2 MdmX PPI 43, PAX8 reporter 80* and CSC inhib 16.
COc1cccc(-c2ccc3c(c2)[C@H]2[C@H](CCN2C(=O)NC2CCCCC2)[C@@H](CO)N3C)c1 was read as PAX8 reporter 96*.
For COc1ccc(CC(=O)NC(=S)Nc2ccc(S(N)(=O)=O)cc2)cc1 the results were Shn3 3UTR inh 21, Gli-Sufu antag 0, Beta cell apopt -2, Mdm2 MdmX PPI 5, PAX8 reporter 5 and CSC inhib -8.
For COc1ccc(CN(C)C[C@H]2OCCCC[C@H](C)Oc3ccc(NC(=O)c4ccccc4)cc3C(=O)N([C@H](C)CO)C[C@@H]2C)cc1 the results were PAX8 reporter -43.
For COc1cc(NC(=O)c2cc(C)on2)cc(C(=O)Nc2cccc(C(F)(F)F)c2)c1 the results were Shn3 3UTR inh 28, Gli-Sufu antag 14, Beta cell apopt 38, Mdm2 MdmX PPI 34, PAX8 reporter 86* and CSC inhib 88*.
Cc1cc(=O)oc2cc(NC(=O)c3cc4ccccc4o3)ccc12 was read as Beta cell apopt 4, Mdm2 MdmX PPI 16 and CSC inhib -4.
For COc1ccc(OC2C(=O)N(Cc3ccc4c(c3)OCO4)C2c2sccc2C)cc1 (stereo not drawn) the results were Shn3 3UTR inh 52, Gli-Sufu antag 1, Beta cell apopt 10, Mdm2 MdmX PPI 12 and CSC inhib 117*.
Screening C[C@@H]1CN([C@@H](C)CO)S(=O)(=O)c2ccc(-c3ccc(C#N)cc3)cc2O[C@@H]1CN(C)Cc1cccc(F)c1 returned PAX8 reporter 63*.
CC(C)C[C@@H](CN1CCCC1CN1C(=S)NC[C@@H]1Cc1ccc(O)cc1)N1C[C@H](Cc2ccccc2)N(CC2CCCCCC2)C1=S (stereo partly drawn) was read as Shn3 3UTR inh 25, Gli-Sufu antag 24 and PAX8 reporter 17.
Screening C[C@@H]1CCCCO[C@@H](CN(C)C(=O)C2CCCCC2)[C@H](C)CN([C@H](C)CO)C(=O)c2cc(NC(=O)Nc3ccc(F)cc3)ccc2O1 returned PAX8 reporter 86*.
